Laboratory results published in PubChem BioAssay.

Assay: budding yeast growth modifiers under rapamycin – strain BY4716, OD600, 96 h, primary screen (AID 1091); note: test concentration not given here
Details: S. cerevisiae BY4716 + rapamycin, higher = more signal, called active from +8 up or from −8 down

z-score, inactive:
CCOC(=O)[C@H](Cc1ccccc1)NC(=O)CCC1CC(OC(=O)NCc2ccc3c(c2)OCO3)CC2(CCCC(COC(=O)NCc3cccc(C(F)(F)F)c3)O2)O1 (stereo not given in full) 0.287
CC(=O)OC[C@H]1O[C@@H](ON=C[C@@H](C)[C@H](OCc2ccccc2)C(C)C)[C@H](OC(C)=O)[C@@H](OC(C)=O)[C@@H]1OC(C)=O -0.17
O=C1[C@H]2[C@H]3[C@H](O)[C@H](O)CC(=NOCc4ccccc4)[C@H]3CC[C@H]2C(=O)N1C[C@@H]1CCCO1 -0.351
CO[C@@H]1COC(=O)[C@@H]2CCCN2C(=O)[C@@H](C)COC(=O)[C@H](COCc2ccccc2)NC(=O)CC=C[C@H]1C 0.458
C=C(/C(=C/C[C@H](OC(C)=O)c1ccc(OCCO)cc1)c1cnc2ccccc2c1)C(C)C -1.03
COC(=O)CC=C[C@@H](C)[C@H](OC)c1ccccc1Br -0.417
COc1ccccc1CN1C(=O)c2ccccc2[C@@H](C(=O)NCC(F)(F)F)[C@@H]1c1ccc(CO)cc1 -0.296
O=C1[C@H]2[C@H]3[C@H](O)[C@H](O)CC(=NO[C@@H]4O[C@H](CO)[C@@H](O)[C@H](O)[C@H]4O)[C@H]3CC[C@H]2C(=O)N1C1CCCCC1 -0.0694
CC(C)=CCCC(C)=CCON=C1C[C@@H](O)[C@@H](O)[C@@H]2[C@@H]3C(=O)N(C[C@@H]4CCCO4)C(=O)[C@@H]3CC[C@@H]12 -0.618
C=CC[C@@H]1C=C[C@H](ON=C2c3cc(OC)ccc3O[C@H](c3cccc(OC)c3)[C@H]2O)[C@@H](CO)O1 -1.42
